Test results as given in publication PMC7862700, “An all-to-all approach to the identification of sequence-specific readers for epigenetic DNA modifications on cytosine”.

Experiments:
Test in all cases: DAPPL (digital affinity profiling via proximity ligation, sequencing); 10 mM Tris-HCl pH 7.5, 50 mM NaCl, 1 mM DTT, 4% glycerol, room temperature, 30 min; GST-TFs on glutathione beads, 16-mer random dsDNA library, 0.1% formaldehyde crosslink after washing; high values mean tight binding
FEV = molecular target: T1, FEV (Homo sapiens, UniProt Q99581 1-238); settings: protein: recombinant; tags: N-terminal GST; dsDNA, one strand shown
T1 sequence: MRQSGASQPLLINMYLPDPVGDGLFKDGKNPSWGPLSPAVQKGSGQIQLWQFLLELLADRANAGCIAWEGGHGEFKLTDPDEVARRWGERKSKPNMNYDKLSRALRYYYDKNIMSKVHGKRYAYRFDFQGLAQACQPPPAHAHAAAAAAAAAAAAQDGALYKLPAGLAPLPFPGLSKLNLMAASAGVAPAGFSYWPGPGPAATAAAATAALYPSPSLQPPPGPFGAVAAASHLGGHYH
Summary of the method: (§1)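 Pools of DNA-barcoded human transcription factors, expressed in yeast as GST fusions on glutathione beads and combined with a tag-only sample, were incubated with 200 nmole of a 16-mer random double-stranded DNA library. Incubation took 30 min at room temperature in Tris/NaCl/DTT/glycerol buffer and was followed by washing, 0.1% formaldehyde crosslinking, proximity ligation (BsaI/T4 ligase, 1 h, 37 °C), PCR amplification and sequencing on an Illumina NextSeq500. Binding signal is the ratio of a hexamer's read frequency for a factor to its frequency for the tag-only sample.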

ETV5 = ETV5 (Homo sapiens, UniProt P41161 1-510); settings: protein: recombinant; tags: N-terminal GST; dsDNA, one strand shown
Chain of ETV5 (P41161 whole entry): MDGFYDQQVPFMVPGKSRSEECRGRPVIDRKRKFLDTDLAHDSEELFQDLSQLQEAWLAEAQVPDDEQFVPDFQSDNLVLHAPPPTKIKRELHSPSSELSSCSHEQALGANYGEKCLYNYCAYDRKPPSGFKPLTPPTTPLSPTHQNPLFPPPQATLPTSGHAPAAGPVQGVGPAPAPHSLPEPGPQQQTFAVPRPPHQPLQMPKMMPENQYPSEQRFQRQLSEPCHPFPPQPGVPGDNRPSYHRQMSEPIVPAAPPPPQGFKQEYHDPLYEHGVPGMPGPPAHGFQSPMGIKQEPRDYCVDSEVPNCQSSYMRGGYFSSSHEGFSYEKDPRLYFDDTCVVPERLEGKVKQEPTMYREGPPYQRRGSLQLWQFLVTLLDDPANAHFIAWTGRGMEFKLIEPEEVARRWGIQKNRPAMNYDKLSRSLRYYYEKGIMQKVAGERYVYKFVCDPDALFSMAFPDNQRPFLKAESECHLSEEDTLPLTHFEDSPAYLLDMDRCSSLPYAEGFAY
Summary of the method: as §1

HSF1 = HSF1 (Homo sapiens, UniProt Q00613 1-529); settings: protein: recombinant; tags: N-terminal GST; chain copies: 3; dsDNA, one strand shown
Chain of HSF1 (Q00613 whole entry): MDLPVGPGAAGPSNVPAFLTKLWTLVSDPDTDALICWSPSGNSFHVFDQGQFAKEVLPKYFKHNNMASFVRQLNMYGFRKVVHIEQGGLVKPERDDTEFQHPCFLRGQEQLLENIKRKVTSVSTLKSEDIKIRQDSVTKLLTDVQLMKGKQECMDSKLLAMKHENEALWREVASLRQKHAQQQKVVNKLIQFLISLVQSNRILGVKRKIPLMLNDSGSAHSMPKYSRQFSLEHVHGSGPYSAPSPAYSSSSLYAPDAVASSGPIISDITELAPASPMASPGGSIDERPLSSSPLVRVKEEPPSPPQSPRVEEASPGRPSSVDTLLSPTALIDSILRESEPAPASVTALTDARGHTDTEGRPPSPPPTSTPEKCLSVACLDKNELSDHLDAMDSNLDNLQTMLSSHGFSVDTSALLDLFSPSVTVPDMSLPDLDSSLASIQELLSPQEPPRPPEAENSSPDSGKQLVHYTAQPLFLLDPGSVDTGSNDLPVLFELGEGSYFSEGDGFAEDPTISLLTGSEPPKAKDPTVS
Summary of the method: as §1

SPIC = molecular target: T2, SPIC (Homo sapiens, UniProt Q8N5J4 1-248); settings: protein: recombinant; tags: N-terminal GST; dsDNA, one strand shown
T2 sequence: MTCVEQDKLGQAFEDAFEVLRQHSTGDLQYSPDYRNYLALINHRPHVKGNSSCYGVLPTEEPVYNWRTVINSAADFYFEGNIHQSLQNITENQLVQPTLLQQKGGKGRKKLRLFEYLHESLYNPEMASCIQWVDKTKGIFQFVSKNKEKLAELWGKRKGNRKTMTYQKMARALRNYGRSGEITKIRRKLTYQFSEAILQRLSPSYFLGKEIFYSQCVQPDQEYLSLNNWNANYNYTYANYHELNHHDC
Summary of the method: as §1

ELF4 = ELF4 (Homo sapiens, UniProt Q99607 1-663); settings: protein: recombinant; tags: N-terminal GST; dsDNA, one strand shown
Chain of ELF4 (Q99607 whole entry): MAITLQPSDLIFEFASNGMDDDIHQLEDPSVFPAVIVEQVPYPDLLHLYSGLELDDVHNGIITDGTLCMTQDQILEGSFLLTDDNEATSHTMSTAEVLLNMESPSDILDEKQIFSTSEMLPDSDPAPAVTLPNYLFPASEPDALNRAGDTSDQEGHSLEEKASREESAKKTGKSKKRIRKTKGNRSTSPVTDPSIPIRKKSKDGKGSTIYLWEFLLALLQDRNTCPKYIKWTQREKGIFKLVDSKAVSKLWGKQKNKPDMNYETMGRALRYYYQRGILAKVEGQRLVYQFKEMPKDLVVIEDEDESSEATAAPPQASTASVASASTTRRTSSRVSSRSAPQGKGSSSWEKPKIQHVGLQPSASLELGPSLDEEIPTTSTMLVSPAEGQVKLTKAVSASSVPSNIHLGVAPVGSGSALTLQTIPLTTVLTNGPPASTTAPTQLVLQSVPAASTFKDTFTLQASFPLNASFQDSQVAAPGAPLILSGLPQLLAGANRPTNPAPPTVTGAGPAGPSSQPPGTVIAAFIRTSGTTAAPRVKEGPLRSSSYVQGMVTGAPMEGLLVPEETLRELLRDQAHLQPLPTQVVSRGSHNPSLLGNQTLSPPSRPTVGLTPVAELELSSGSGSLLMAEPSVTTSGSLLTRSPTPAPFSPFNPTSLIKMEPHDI
Summary of the method: as §1

ELK4 = molecular target: T3, ELK4 (Homo sapiens, UniProt P28324-2 1-405); settings: protein: recombinant; tags: N-terminal GST; dsDNA, one strand shown
T3 sequence: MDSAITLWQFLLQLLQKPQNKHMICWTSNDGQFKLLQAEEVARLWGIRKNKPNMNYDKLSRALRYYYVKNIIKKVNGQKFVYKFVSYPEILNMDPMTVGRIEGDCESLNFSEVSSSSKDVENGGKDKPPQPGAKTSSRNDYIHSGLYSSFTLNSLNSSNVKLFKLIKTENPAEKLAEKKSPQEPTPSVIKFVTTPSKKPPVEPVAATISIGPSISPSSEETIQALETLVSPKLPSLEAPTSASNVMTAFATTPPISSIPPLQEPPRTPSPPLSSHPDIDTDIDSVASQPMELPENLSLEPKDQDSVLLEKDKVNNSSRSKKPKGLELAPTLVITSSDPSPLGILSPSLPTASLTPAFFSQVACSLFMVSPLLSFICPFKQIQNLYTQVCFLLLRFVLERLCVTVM
Summary of the method: as §1

ETV2 = molecular target: T4, ETV2 (Homo sapiens, UniProt O00321 1-342); settings: protein: recombinant; tags: N-terminal GST; dsDNA, one strand shown
T4 sequence: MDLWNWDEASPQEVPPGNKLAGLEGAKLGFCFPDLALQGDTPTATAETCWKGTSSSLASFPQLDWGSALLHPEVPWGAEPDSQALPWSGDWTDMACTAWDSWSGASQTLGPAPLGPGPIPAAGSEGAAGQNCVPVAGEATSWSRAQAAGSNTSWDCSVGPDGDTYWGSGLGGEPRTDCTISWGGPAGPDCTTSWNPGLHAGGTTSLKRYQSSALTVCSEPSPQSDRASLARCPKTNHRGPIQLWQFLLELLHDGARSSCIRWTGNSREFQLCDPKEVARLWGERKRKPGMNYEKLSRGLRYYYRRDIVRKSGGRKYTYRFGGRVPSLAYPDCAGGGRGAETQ
Summary of the method: as §1

ELF3 = molecular target: T5, ELF3 (Homo sapiens, UniProt P78545 1-371); settings: protein: recombinant; tags: N-terminal GST; dsDNA, one strand shown
T5 sequence: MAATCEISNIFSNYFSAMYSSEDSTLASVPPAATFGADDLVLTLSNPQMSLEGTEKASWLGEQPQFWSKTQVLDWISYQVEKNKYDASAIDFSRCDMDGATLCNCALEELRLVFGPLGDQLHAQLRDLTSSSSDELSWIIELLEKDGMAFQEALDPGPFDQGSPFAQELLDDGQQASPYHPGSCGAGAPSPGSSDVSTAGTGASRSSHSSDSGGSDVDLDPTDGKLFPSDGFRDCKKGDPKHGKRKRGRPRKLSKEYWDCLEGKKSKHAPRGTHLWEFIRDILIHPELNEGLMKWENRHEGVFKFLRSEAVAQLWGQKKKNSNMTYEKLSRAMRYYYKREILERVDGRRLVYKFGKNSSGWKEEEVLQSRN
Summary of the method: as §1

CRX = CRX (Homo sapiens, UniProt O43186 1-299); settings: protein: recombinant; tags: N-terminal GST; dsDNA, one strand shown
Chain of CRX (O43186 whole entry): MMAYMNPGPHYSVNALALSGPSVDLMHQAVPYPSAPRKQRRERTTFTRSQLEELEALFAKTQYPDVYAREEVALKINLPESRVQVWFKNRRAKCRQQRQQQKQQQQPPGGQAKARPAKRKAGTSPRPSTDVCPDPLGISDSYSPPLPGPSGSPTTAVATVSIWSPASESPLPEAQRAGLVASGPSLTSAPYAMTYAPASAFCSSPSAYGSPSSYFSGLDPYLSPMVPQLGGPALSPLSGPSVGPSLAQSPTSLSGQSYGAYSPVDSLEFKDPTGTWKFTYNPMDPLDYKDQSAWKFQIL
Summary of the method: as §1

ETV1 = ETV1 (Homo sapiens, UniProt P50549 1-477); settings: protein: recombinant; tags: N-terminal GST; dsDNA, one strand shown
Chain of ETV1 (P50549 whole entry): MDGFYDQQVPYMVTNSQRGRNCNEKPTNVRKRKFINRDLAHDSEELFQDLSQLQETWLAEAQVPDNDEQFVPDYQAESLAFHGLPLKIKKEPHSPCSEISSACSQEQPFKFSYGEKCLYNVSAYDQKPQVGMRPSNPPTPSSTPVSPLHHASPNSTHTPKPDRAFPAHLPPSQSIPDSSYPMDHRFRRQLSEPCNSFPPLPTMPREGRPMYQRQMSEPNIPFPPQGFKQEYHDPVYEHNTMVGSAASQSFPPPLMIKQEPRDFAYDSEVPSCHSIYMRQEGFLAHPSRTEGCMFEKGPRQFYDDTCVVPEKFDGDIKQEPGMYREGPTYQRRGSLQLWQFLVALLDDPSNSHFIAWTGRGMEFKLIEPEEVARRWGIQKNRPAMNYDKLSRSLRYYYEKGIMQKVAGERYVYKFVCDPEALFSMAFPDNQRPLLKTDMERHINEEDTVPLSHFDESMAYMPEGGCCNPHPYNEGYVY
Summary of the method: as §1

Question: What does the source list for AAATGC?
Answer: binding signal (FEV): 1.35 fold enrichment (6-mer frequency, TF over GST control); binding signal (ETV5): 1.34 fold enrichment (6-mer frequency, TF over GST control); binding signal (HSF1): 1.09 fold enrichment (6-mer frequency, TF over GST control); binding signal (SPIC): 1.13 fold enrichment (6-mer frequency, TF over GST control); binding signal (ELF4): 1.23 fold enrichment (6-mer frequency, TF over GST control); binding signal (ELK4): 1.37 fold enrichment (6-mer frequency, TF over GST control); binding signal (ETV2): 1.23 fold enrichment (6-mer frequency, TF over GST control); binding signal (ELF3): 1.35 fold enrichment (6-mer frequency, TF over GST control); binding signal (CRX): 1.19 fold enrichment (6-mer frequency, TF over GST control); binding signal (ETV1): 1.26 fold enrichment (6-mer frequency, TF over GST control)

Question: Which binding signal (FEV) does the source give for TCCATC here?
Answer: 1.21 fold enrichment (6-mer frequency, TF over GST control)

Question: What about the binding signal (ETV5) of the same sequence?
Answer: 1.22 fold enrichment (6-mer frequency, TF over GST control)

Question: And the binding signal (HSF1)?
Answer: 1.16 fold enrichment (6-mer frequency, TF over GST control)

Question: And the binding signal (SPIC)?
Answer: 1.06 fold enrichment (6-mer frequency, TF over GST control)

Question: What about the binding signal (ELF4) of the same sequence?
Answer: 1.13 fold enrichment (6-mer frequency, TF over GST control)

Question: And the binding signal (ELK4)?
Answer: 1.26 fold enrichment (6-mer frequency, TF over GST control)

Question: What about the binding signal (ETV2) of the same sequence?
Answer: 1.32 fold enrichment (6-mer frequency, TF over GST control)

Question: What about the binding signal (ELF3) of the same sequence?
Answer: 1.11 fold enrichment (6-mer frequency, TF over GST control)

Question: And the binding signal (CRX)?
Answer: 1.15 fold enrichment (6-mer frequency, TF over GST control)

Question: What about the binding signal (ETV1) of the same sequence?
Answer: 1.17 fold enrichment (6-mer frequency, TF over GST control)

Question: Which results are given for ATCTGT?
Answer: binding signal (FEV): 1.22 fold enrichment (6-mer frequency, TF over GST control); binding signal (ETV5): 1.07 fold enrichment (6-mer frequency, TF over GST control); binding signal (HSF1): 1.26 fold enrichment (6-mer frequency, TF over GST control); binding signal (SPIC): 1.19 fold enrichment (6-mer frequency, TF over GST control); binding signal (ELF4): 1.21 fold enrichment (6-mer frequency, TF over GST control); binding signal (ELK4): 1.1 fold enrichment (6-mer frequency, TF over GST control); binding signal (ETV2): 1.19 fold enrichment (6-mer frequency, TF over GST control); binding signal (ELF3): 1.17 fold enrichment (6-mer frequency, TF over GST control); binding signal (CRX): 1.45 fold enrichment (6-mer frequency, TF over GST control); binding signal (ETV1): 1.26 fold enrichment (6-mer frequency, TF over GST control)

Question: What does the source list for GTTACT?
Answer: binding signal (FEV): 1.17 fold enrichment (6-mer frequency, TF over GST control); binding signal (ETV5): 1.28 fold enrichment (6-mer frequency, TF over GST control); binding signal (HSF1): 1.03 fold enrichment (6-mer frequency, TF over GST control); binding signal (SPIC): 1.31 fold enrichment (6-mer frequency, TF over GST control); binding signal (ELF4): 1.18 fold enrichment (6-mer frequency, TF over GST control); binding signal (ELK4): 1.09 fold enrichment (6-mer frequency, TF over GST control); binding signal (ETV2): 1.19 fold enrichment (6-mer frequency, TF over GST control); binding signal (ELF3): 1.4 fold enrichment (6-mer frequency, TF over GST control); binding signal (CRX): 1.03 fold enrichment (6-mer frequency, TF over GST control); binding signal (ETV1): 1.17 fold enrichment (6-mer frequency, TF over GST control)

Question: For AATTCA, which binding signal (FEV) is on record?
Answer: 1.24 fold enrichment (6-mer frequency, TF over GST control)

Question: And the binding signal (ETV5)?
Answer: 1.34 fold enrichment (6-mer frequency, TF over GST control)

Question: And the binding signal (HSF1)?
Answer: 1.34 fold enrichment (6-mer frequency, TF over GST control)

Question: And the binding signal (SPIC)?
Answer: 1.32 fold enrichment (6-mer frequency, TF over GST control)

Question: What about the binding signal (ELF4) of the same sequence?
Answer: 1.33 fold enrichment (6-mer frequency, TF over GST control)

Question: And the binding signal (ELK4)?
Answer: 1.26 fold enrichment (6-mer frequency, TF over GST control)

Question: And the binding signal (ETV2)?
Answer: 1.36 fold enrichment (6-mer frequency, TF over GST control)

Question: And the binding signal (ELF3)?
Answer: 1.35 fold enrichment (6-mer frequency, TF over GST control)

Question: And the binding signal (CRX)?
Answer: 1.39 fold enrichment (6-mer frequency, TF over GST control)

Question: What about the binding signal (ETV1) of the same sequence?
Answer: 1.23 fold enrichment (6-mer frequency, TF over GST control)

Question: For AAAAAA, which binding signal (FEV) is on record?
Answer: 1.37 fold enrichment (6-mer frequency, TF over GST control)

Question: And the binding signal (ETV5)?
Answer: 1.35 fold enrichment (6-mer frequency, TF over GST control)

Question: And the binding signal (HSF1)?
Answer: 1.41 fold enrichment (6-mer frequency, TF over GST control)

Question: What about the binding signal (SPIC) of the same sequence?
Answer: 1.29 fold enrichment (6-mer frequency, TF over GST control)

Question: And the binding signal (ELF4)?
Answer: 1.37 fold enrichment (6-mer frequency, TF over GST control)

Question: And the binding signal (ELK4)?
Answer: 1.23 fold enrichment (6-mer frequency, TF over GST control)

Question: And the binding signal (ETV2)?
Answer: 1.35 fold enrichment (6-mer frequency, TF over GST control)

Question: What about the binding signal (ELF3) of the same sequence?
Answer: 1.26 fold enrichment (6-mer frequency, TF over GST control)

Question: And the binding signal (CRX)?
Answer: 1.22 fold enrichment (6-mer frequency, TF over GST control)

Question: What about the binding signal (ETV1) of the same sequence?
Answer: 1.27 fold enrichment (6-mer frequency, TF over GST control)

Question: How did the binding signal (FEV) turn out when CGAAAA was run?
Answer: 1.04 fold enrichment (6-mer frequency, TF over GST control)

Question: What about the binding signal (ETV5) of the same sequence?
Answer: 1.13 fold enrichment (6-mer frequency, TF over GST control)

Question: What about the binding signal (HSF1) of the same sequence?
Answer: 1.85 fold enrichment (6-mer frequency, TF over GST control)

Question: And the binding signal (SPIC)?
Answer: 1.07 fold enrichment (6-mer frequency, TF over GST control)

Question: And the binding signal (ELF4)?
Answer: 1.11 fold enrichment (6-mer frequency, TF over GST control)

Question: What about the binding signal (ELK4) of the same sequence?
Answer: 1.12 fold enrichment (6-mer frequency, TF over GST control)

Question: What about the binding signal (ETV2) of the same sequence?
Answer: 1.04 fold enrichment (6-mer frequency, TF over GST control)

Question: What about the binding signal (ELF3) of the same sequence?
Answer: 1.01 fold enrichment (6-mer frequency, TF over GST control)

Question: And the binding signal (CRX)?
Answer: 1.12 fold enrichment (6-mer frequency, TF over GST control)

Question: What about the binding signal (ETV1) of the same sequence?
Answer: 1.06 fold enrichment (6-mer frequency, TF over GST control)
